Among the data in PubChem BioAssay (NCATS) are activity, negative = inhibition and Potency values, retold here.

Assay [1] in a line: qHTS profiling for inhibitors of Plasmodium falciparum proliferation (AID 504749). Further: nearly all actives have a fitted effect of over 60% in size.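 On activity, negative = inhibition: 0% = DMSO vehicle and full inhibition = artemisinin control.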 As to conditions: P. falciparum in erythrocytes, SYBR Green DNA, 72 h. The gist of the method:
(§1)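 P. falciparum-infected erythrocytes (0.3% parasitemia, 2.5% hematocrit) incubated with compound 72 h at 37 C, 5% CO2. Parasite DNA detected by SYBR Green after lysis, overnight at room temperature; normalised to 0.29 uM artemisinin and DMSO.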
(In qHTS, concentration-response curves come from the screen itself.)

Assay [2] deals with 3D7. The assay is described as above. As to conditions: P. falciparum in erythrocytes, SYBR Green DNA, 72 h; series mostly up to 28.7 µM. The gist of the method: as §1
Assay [3] concerns 7G8. The assay is described as above. To be noted: P. falciparum in erythrocytes, SYBR Green DNA, 72 h; series mostly up to 28.7 µM. The method, boiled down:
as §1

In assay [4] the test system is AA1029. Described as above. To be noted: P. falciparum in erythrocytes, SYBR Green DNA, 72 h; series mostly up to 28.7 µM. The method, boiled down: as §1
Assay [5] deals with AS120. The description is as above. To be noted: P. falciparum in erythrocytes, SYBR Green DNA, 72 h; series mostly up to 28.7 µM. The method, boiled down:
as §1

Assay [6] concerns ATS189. The description is as above. As to conditions: P. falciparum in erythrocytes, SYBR Green DNA, 72 h; series mostly up to 28.7 µM. The method, boiled down: as §1
In assay [7] the test system is ATS95. The description is as above. As to conditions: P. falciparum in erythrocytes, SYBR Green DNA, 72 h; series mostly up to 28.7 µM. The gist of the method: as §1
For assay [8], the system named is C2A. Described as above. To be noted: P. falciparum in erythrocytes, SYBR Green DNA, 72 h; series mostly up to 28.7 µM. The method, boiled down:
as §1

Assay [9] relates to CP185. The assay is described as above. To be noted: P. falciparum in erythrocytes, SYBR Green DNA, 72 h; series mostly up to 28.7 µM. The gist of the method: as §1
Assay [10] relates to CP191. Described as above. As to conditions: P. falciparum in erythrocytes, SYBR Green DNA, 72 h; series mostly up to 28.7 µM. The method, boiled down: as §1
[11] abbreviates: at 28.7 µM (top of the series), parasite line A.
Where [12] appears, read: at 28.7 µM (top of the series), parasite line B.
Setting [13] is: at 12.8 µM (top of the series), parasite line A.
The mark [14] stands for this setting: at 12.8 µM (top of the series), parasite line B.

Records with an inconclusive call do not appear. Values without a mark were called inactive. Calls of active or inactive are those of the source. The call rests on the fitted dose curve; in most records, active means well fitted inhibition curve with a large enough effect; inconclusive means small, poorly fitted or top-dose-only effect; inactive means flat fitted curve, though single readings scatter.
Potency means the concentration at half of the fitted maximal effect.

Consider `CCC(C)(S(=O)(=O)CC)S(=O)(=O)CC`, for which the results for the activity, negative = inhibition in [1] (setting [11]) and in assay [1] (setting [12]) were 9.02% and 9.51%, respectively. The Potency entry in [2], in assay [3], in [4], in [5], in [6] and in assay [7] was “inactive” each time. The Potency entry in [8], in assay [9] and in assay [10] was “inactive” in each case.
Regarding `O=CC=O`, the activity, negative = inhibition was 6.37% in assay [1] (setting [11]) and 0.163% in assay [1] (setting [12]). Further, the Potency result in [2], in assay [3], in [4], in assay [5], in assay [6] and in [7] was “inactive” throughout. In addition, the Potency result in [8], in assay [9] and in assay [10] was “inactive” throughout.
Turning to `COc1ccc(OC)c(C(O)C(C)N)c1` (stereo not drawn), the activity, negative = inhibition in assay [1] (setting [11]) is 12.5%; in assay [1] (setting [12]), -2.03%. Besides, the Potency entry in assay [2], in assay [3], in assay [4], in assay [5], in assay [6] and in [7] was “inactive” in each case. The Potency entry in assay [8], in assay [9] and in [10] was “inactive” each time.
Turning to `S=C(S)N1CCNCC1`, the activity, negative = inhibition is 5.54% in [1] (setting [11]) and 4.75% in assay [1] (setting [12]). Further, the Potency result in [2], in assay [3], in assay [4], in [5], in assay [6] and in [7] was “inactive” each time. The Potency result in [8], in [9] and in assay [10] was “inactive” throughout.
Consider `CNC(=O)OCC[N+](C)(C)C`, for which the activity, negative = inhibition in assay [1] (setting [11]) is 18.2%; in [1] (setting [12]), 8.99%. The Potency entry in [2], in assay [3], in assay [4], in [5], in [6] and in assay [7] was “inactive” each time. Also, the Potency result in assay [8], in assay [9] and in assay [10] was “inactive” each time.
Consider `CCC1(c2ccccc2)C(=O)NC(=O)N(C)C1=O` (stereo not drawn), for which the activity, negative = inhibition in assay [1] (setting [11]) is 3.95%; in assay [1] (setting [12]), 7.56%. Further, the Potency entry in assay [2], in assay [4], in [5], in [7], in assay [8] and in [9] was “inactive” in each case. In addition, the Potency in [3] was 8.91 µM (active).
For `O=S(=O)(O)c1cc(O)ccc1O`, the activity, negative = inhibition in assay [1] (setting [13]) was 3.73%; in assay [1] (setting [14]) it was -1.7%. The Potency entry in [2], in [3], in assay [4], in assay [5], in assay [6] and in assay [7] was “inactive” in each case. Moreover, the Potency result in assay [8], in assay [9] and in assay [10] was “inactive” throughout.
As to `ClC=C(Cl)Cl`, the activity, negative = inhibition in assay [1] (setting [11]) was 6.3%; in [1] (setting [12]), 0.959%. The Potency result in assay [2], in [3], in assay [4], in assay [5], in assay [6] and in [7] was “inactive” each time. Moreover, the Potency entry in [8], in [9] and in assay [10] was “inactive” each time.
For `CC[N+](C)(CC)CCOC(=O)C(O)(c1ccccc1)c1ccccc1`, the results for the activity, negative = inhibition in [1] (setting [11]) and in assay [1] (setting [12]) were 5.27% and 8.78%, respectively. Further, the Potency result in [2], in assay [3], in assay [4], in assay [5], in assay [6] and in assay [7] was “inactive” each time. Further, the Potency entry in assay [8], in assay [9] and in [10] was “inactive” each time.
Regarding `C=CCN(C1=NCCN1)c1c(Cl)cccc1Cl`, the activity, negative = inhibition in assay [1] (setting [11]) is 11.1%; in assay [1] (setting [12]), 1.37%. For the same compound, the Potency result in [2], in assay [3], in assay [4], in [5], in assay [6] and in [7] was “inactive” throughout. Also, the Potency result in [8], in assay [9] and in assay [10] was “inactive” in each case.
Consider `[O]=[Cd]`, for which the results for the activity, negative = inhibition in assay [1] (setting [11]) and in assay [1] (setting [12]) were 10.1% and 8.29%, respectively. Also, the Potency result in assay [2], in [3], in [4], in assay [5], in [6] and in [7] was “inactive” in each case. Further, the Potency entry in [8], in [9] and in [10] was “inactive” each time.
As to `ClCC1CO1` (stereo not drawn), the activity, negative = inhibition in assay [1] (setting [11]) is 2.63%; in assay [1] (setting [12]), -1.12%. The Potency result in assay [2], in assay [3], in [4], in [5], in assay [6] and in [7] was “inactive” throughout. Further, the Potency entry in assay [8], in assay [9] and in assay [10] was “inactive” in each case.
Regarding `ClC1C(Cl)C(Cl)C(Cl)C(Cl)C1Cl` (stereo not drawn), the activity, negative = inhibition in assay [1] (setting [11]) is 10.1%; in assay [1] (setting [12]), 13.2%. Further, the Potency entry in [2], in assay [3], in assay [4], in [5], in [6] and in assay [7] was “inactive” in each case. The Potency result in [8], in assay [9] and in [10] was “inactive” throughout.
With `CCC1(C)CC(=O)NC(=O)C1`, the activity, negative = inhibition in [1] (setting [13]) is 7.23%; in [1] (setting [14]) it was 5.64%. The Potency entry in assay [2], in [3], in assay [4], in [5], in assay [6] and in assay [8] was “inactive” throughout. The Potency entry in [9] and in assay [10] was “inactive” each time.
On to `N#CN`, for which the results for the activity, negative = inhibition in assay [1] (setting [11]) and in assay [1] (setting [12]) were 10.5% and 6.79%, respectively. The Potency result in [2], in assay [3], in assay [4], in assay [5], in assay [6] and in assay [7] was “inactive” in each case. Also, the Potency result in assay [8], in [9] and in [10] was “inactive” each time.
For the compound `S=C=S`, the activity, negative = inhibition in assay [1] (setting [11]) was 2.86%; in assay [1] (setting [12]) it was 20.2%. Moreover, the Potency entry in assay [2], in [3], in assay [4], in assay [5], in [6] and in assay [7] was “inactive” throughout. In addition, the Potency entry in [8], in assay [9] and in assay [10] was “inactive” in each case.
For `CC(=O)O[C@H]1CC[C@H]2[C@@H]3CCC4=CC(=O)CCC4=C3C=C[C@]12C`, the activity, negative = inhibition in assay [1] (setting [11]) was 4.1%; in [1] (setting [12]), 0.383%. The Potency entry in assay [2], in [4], in [5], in assay [6], in assay [7] and in assay [8] was “inactive” throughout. For the same compound, the Potency result in assay [9] and in assay [10] was “inactive” each time.
`CCN(CC)C(=O)/C(Cl)=C(\C)OP(=O)(OC)OC`: the activity, negative = inhibition in assay [1] (setting [11]) was -6.34%; in assay [1] (setting [12]), 3.3%. The Potency entry in [2], in assay [4], in assay [5], in assay [6], in assay [7] and in [8] was “inactive” throughout. For the same compound, the Potency entry in [9] and in assay [10] was “inactive” each time.
